# Results reported in PubChem BioAssay (Tox21).
# Several values for one entry are separate records, joined by “and”; a condition that tells them apart may be missing. Equal entries are not always repeated. Results filed as inconclusive are left out. Entries that show only a call come without a potency. Where a structure was tested more than once in an assay, its records may differ in their call. Activity calls are given as the source filed them. Calls follow the shape of the full dose curve.
# Assay: qHTS assay to identify small molecule agonists of the AP-1 signaling pathway - cell viability counter screen (AID 1159525); also: nearly all actives have a fitted effect of over 55% in size
# Details: ME-180 (cervical carcinoma) AP-1-bla cells viability, ATP luminescence, 5 h; series mostly up to 76.8 µM
# Source text: National Center for Advancing Translational Sciences [NCATS]
# NIH Chemical Genomics Center [NCGC]
# U.S. Environmental Protection Agency [EPA]
# National Institutes of Environmental Health Sciences [NIEHS]
# National Toxicology Program [NTP]
# U.S. Food and Drug Administration [FDA]
# Activator protein-1 (AP-1), a transcription factor, plays an important role in tumor genesis by regulating genes involved in cell proliferation, differentiation, apoptosis, and angiogenesis. AP-1 activity is induced by a complex network of signaling pathways that involves extracellular signals, such as growth factors. The AP-1 protein complex formed from c-Fos and c-Jun binding to the AP-1 response element results in transcriptional activation of genes containing such elements within their promoter.
# Low molecular weight molecules have been discovered and developed to modulate various components of these signaling pathways, for example, MAP kinase inhibitors. However, many points of pathway modulation remain untested due to the lack of chemical probes making this signaling locus of general interest.
# Using a beta-lactamase reporter-gene under control of the AP-1 response element, a cell-based assay [CellSensor(TM) AP-1-bla ME-180 developed by Invitrogen Corp.] was used to measure EGF-induced signaling. The Tox21 10K library compounds were measured for their ability to positively modulate the action of EC50 EGF on reporter gene activity. Compounds were screened in a 15-pt titration series in 1536-well format. The cytotoxicity of the Tox21 compound library against this cell line was tested in parallel by measuring the intra cellular ATP content in the same wells.
# Tox21 Assay Protocol Summary:
# 2500 cells/5uL in Opti-MEM medium containing 0.5% dialyzed FBS, 0.1 mM NEAA, 1 mM sodium pyruvate and 10 mM HEPES was dispensed into 1536-well black wall/clear bottom plates using a Multidrop dispenser and cells were cultured at 37 degrees Celsius overnight. Next day 23 nL of compounds dissolved in DMSO, positive controls or DMSO were delivered to each well using a pin tool. The plates were incubated at 37 degrees Celsius for 5 hours. 1 uL of LiveBLAzerTM B/G FRET substrate (Solution A+B+C+D) was added to each well using a Flying Reagent Dispenser. After incubated at room temperature for 2.5 hours the plates were measured on an EnVision plate reader at Excitation 405nm, Emission1=460nm and Emission 2=530nm. The %Activity was determined from the ratio of 460nm/530nm.
# After the plates were read for Beta-Lactamase assay on Envision; 3 ul Cell Titer Glo (Promega) was added to measure the cytotoxicity and the plates were then incubated at RT in dark for 30 min. The luminescence was read on ViewLux (Perkin Elmer, Shelton, CT) using 6 sec exposure. ViewLux data was expressed as relative luminescence units.
# For primary data analysis, raw plate reads for each titration point were first normalized relative to […] EGF control (100%) and DMSO only wells (basal, 0%).
# For primary data analysis for viability assay, raw plate reads for each titration point were first normalized Tetra n-octyl ammonium bromide control (-100%) and DMSO (control, 100%).
# Potency is read from the fitted curve at half-maximal effect.
row,Compound,Potency
1,O=[N+]([O-])O,inactive
2,C1CCC(NC2CCCCC2)CC1,inactive
3,Nc1ccccc1,inactive
4,Nc1ccc(Cl)cc1,inactive
5,CCCCn1cc[n+](C)c1,inactive
6,CCC[N+]1(C)CCCCC1,inactive
7,O=c1nc(O)n(Cl)c(=O)n1Cl,inactive
8,CCCCn1cc[n+](C)c1C,inactive
9,CCNc1nc(Cl)nc(NCC)n1,inactive
10,O=S(=O)(O)O,inactive
11,CCCCCC[n+]1ccccc1,inactive
12,Cc1cc(-c2ccc(N)c(C)c2)ccc1N,inactive
13,O=P1(N(CCCl)CCCl)NCCCO1 (stereo not given),inactive
14,Oc1ccccc1-c1ccccc1,inactive
15,CC[n+]1ccccc1,inactive
16,CCCC[n+]1cccc(C)c1,inactive
17,CC(=O)[O][Hg][c]1ccccc1,1.37 µM (active) and 2.45 µM (active) and 4.25 µM (active)
18,O=C(O)C(Cl)(Cl)Cl,inactive
19,C=CCOC(Cn1ccnc1)c1ccc(Cl)cc1Cl (stereo not given),inactive
20,N#CS,inactive

row,Compound,Potency
1,CCC(=O)C(CC(C)N(C)C)(c1ccccc1)c1ccccc1 (stereo not given),inactive
2,CCCCCCCCn1cc[n+](C)c1,inactive
3,Nc1ccc(-c2ccc(N)cc2)cc1,inactive
4,CCCC[N+]1(C)CCCCC1,inactive
5,CC(Cl)(Cl)C(=O)O,inactive
6,COP(=O)(OC)C(O)C(Cl)(Cl)Cl (stereo not given),inactive
7,CC(=O)O,inactive
8,CCCC[N+]1(C)CCCC1,inactive
9,CCCCCCn1cc[n+](C)c1,inactive
10,O=C(O)CC(O)(CC(=O)O)C(=O)O,inactive
11,CC[N+](CC)(CC)CC,inactive
12,CC[N+]1(C)CCCC1,inactive
13,COc1ccccc1N,inactive
14,OCCOc1ccccc1,inactive
15,CNC,inactive
16,CCCC[n+]1ccccc1C,inactive
17,CCCCCCCCCCCCCC[P+](CCCCCC)(CCCCCC)CCCCCC,11 µM (active) and 19.7 µM (active) and inactive
18,CCCCCCCCCCCCCCCCn1cc[n+](C)c1,inactive and 21.9 µM (active)
19,O=C(O)COc1ccc(Cl)cc1Cl,inactive
20,O=C(O)C(Cl)Cl,inactive
